In PubChem BioAssay (NCATS):
Inconclusive results are not listed. Values without a mark were called inactive. The call rests on the fitted dose curve; in most records, active means well fitted inhibition curve with a large enough effect; inconclusive means small, poorly fitted or top-dose-only effect; inactive means flat fitted curve, though single readings scatter.

These molecules were tested against Calcium and integrin-binding protein 1 (Homo sapiens) (UniProt Q99828) (assay: Primary qHTS for Identification of Calcium Integrin Binding Protein 1 (CIB1) Competitor (AID 1508620;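 further: GST tagged CIB1 binding a fluorescein labelled alphaIIb integrin peptide tracer; top concentration of the series differs between compounds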)). Conditions: CIB1-GST / FITC-alphaIIb peptide fluorescence polarization; series mostly up to 114 µM; activity change, negative = inhibition: at the top concentration.
Calcium and integrin-binding protein 1 (Homo sapiens), sequence (Q99828 whole entry, looked up): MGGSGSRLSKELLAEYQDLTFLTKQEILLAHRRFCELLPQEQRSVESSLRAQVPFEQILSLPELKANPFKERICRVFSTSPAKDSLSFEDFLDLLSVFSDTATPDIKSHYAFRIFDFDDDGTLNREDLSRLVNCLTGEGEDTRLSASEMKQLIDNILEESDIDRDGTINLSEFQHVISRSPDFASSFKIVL
Outline: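 Fluorescence polarization competition: CIB1-GST (1 uM final) preincubated with compound 15 min at room temperature, then FITC-labeled alphaIIb peptide (100 nM final) added for another 15 min. Polarization read at Ex 480/Em 540.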
On the % scale 0 is the no-effect control and ±100 the full control effect.

Structure (SMILES) | activity change, negative = inhibition [%]
Cc1ccc(-c2cc(C(=O)Nc3ccccc3Cl)c3ccccc3n2)cc1C | 5.22
O=C1CC(c2ccccc2)Cc2[nH]c(=O)c(-c3nc(-c4ccc(F)cc4)cs3)cc21 (centres undefined) | 3.17
COc1ccc(C(=O)Nc2nc(-c3ccccc3)cs2)cc1NS(=O)(=O)c1ccc(C)cc1 | 0.207
O=C(Nc1nc(-c2ccccc2)cs1)c1ccncc1NS(=O)(=O)c1ccc(N2CCCC2=O)cc1 | -25.2
O=C(Nc1nc(-c2ccccc2)cs1)c1ccncc1NS(=O)(=O)c1cccnc1 | -21.5
COc1cccc(NC(=O)c2cc(-c3ccc(C)c(C)c3)nc3ccccc23)c1 | 4.59
COc1ccc(Cl)cc1C(=O)Nc1nc(-c2ccccc2)cs1 | 3.52
O=c1[nH]c(CCl)nc2sc3c(c12)CCCC3 | -2.88
COc1ccccc1C(=O)Nc1nc(-c2ccccc2)cs1 | -2.81
Cc1ccc(S(=O)(=O)Nc2cc(C(=O)Nc3nc(-c4ccccc4)cs3)ccn2)cc1 | 12.4
Cc1ccc(-c2cc(C(=O)Nc3ccc(S(N)(=O)=O)cc3)c3ccccc3n2)cc1C | 7.14
COc1c(NS(=O)(=O)c2ccc(C)cc2)cccc1C(=O)Nc1nc(-c2ccccc2)cs1 | 7.05
Cc1ccc(-c2cc(C(=O)N(C)c3ccccc3)c3ccccc3n2)cc1C | 2.32
CCOC(=O)c1csc(NC(=O)c2ccncc2NS(=O)(=O)c2ccc(C)cc2)n1 | -28.5
Cc1ccc(S(=O)(=O)Nc2ccccc2C(=O)Nc2cccc(-c3ccccc3)c2)cc1 | -0.745
O=C(Nc1nc(-c2ccccc2)cs1)c1ccccc1S(=O)(=O)Nc1nccs1 | -8.18
Cc1ccc(-c2cc(C(=O)Nc3ccn[nH]3)c3ccccc3n2)cc1C | 8.55
CC(C)Oc1ccccc1C(=O)Nc1nc(-c2ccccc2)cs1 | 0.95
Cc1ccc(S(=O)(=O)Nc2cc(C)ccc2C(=O)Nc2nc(-c3ccccc3)cs2)cc1 | -3.04
Cc1ccc(S(=O)(=O)Nc2ccccc2C(=O)Nc2ccc(-c3ccccc3)cc2)cc1 | 0.325

Structure (SMILES) | activity change, negative = inhibition [%]
Cc1ccc(S(=O)(=O)Nc2ccncc2C(=O)Nc2nc(-c3ccccc3)cs2)cc1 | -5.51
COc1ccc(NS(=O)(=O)c2ccc(C)cc2)c(C(=O)Nc2nc(-c3ccccc3)cs2)c1 | 0.218
Cc1ccc(S(=O)(=O)Nc2cc(Br)ccc2C(=O)Nc2nc(-c3ccccc3)cs2)cc1 | -10.9
Cc1ccc(S(=O)(=O)Nc2ccccc2C(=O)Nc2ncc(-c3ccccc3)s2)cc1 | -14.7
Cc1ccc(-c2cc(C(=O)Nc3ccc(-c4noc(=O)[nH]4)cc3)c3ccccc3n2)cc1C | 56.5
N#Cc1cccc(S(=O)(=O)Nc2cnccc2C(=O)Nc2nc(-c3ccccc3)cs2)c1 | 5.56
Cc1ccc(-c2cc(C(=O)Nc3ncco3)c3ccccc3n2)cc1C | -13.5
Cc1ccc(S(=O)(=O)Nc2ccccc2C(=O)Nc2nccs2)cc1 | -13.6
Cc1ccc(-c2cc(C(=O)Nc3cccc4ccccc34)c3ccccc3n2)cc1C | 8.81
Cc1ccc(S(=O)(=O)Nc2ccc(F)cc2C(=O)Nc2nc(-c3ccccc3)cs2)cc1 | -13.6
O=C(Cc1nc2ccc(Cl)cc2[nH]1)Nc1ccc(S(=O)(=O)Nc2nccs2)cc1 | -9.61
Cc1ccc(S(=O)(=O)Nc2cccc(C(=O)Nc3nc(-c4ccccc4)cs3)c2Cl)cc1 | 10.8
COc1ccccc1NC(=O)c1cc(-c2ccc(C)c(C)c2)nc2ccccc12 | 8.2
O=C(Nc1ccc(S(=O)(=O)Nc2nccs2)cc1)C1CCC2(CCC2)CC1 | 0.43
O=S(=O)(Nc1nc(CN2CCOCC2)nc2sc3c(c12)CCC3)c1ccc2c(c1)OCCO2 | -11.2
Cc1ccc(-c2cc(C(=O)NCc3ccccc3)c3ccccc3n2)cc1C | 9.16
Cc1ccc(S(=O)(=O)Nc2cc(F)c(F)cc2C(=O)Nc2nc(-c3ccccc3)cs2)cc1 | -3.7
Cc1noc(C)c1S(=O)(=O)Nc1cnccc1C(=O)Nc1nc(-c2ccccc2)cs1 | -28.8
Cc1ccc(-c2cc(C(=O)N3CCCCC3)c3ccccc3n2)cc1C | 5.61
